FMDV inh: foot and mouth disease virus antiviral activity; Potency, µM (highest dose often 57.9 µM), for inactives: at the highest dose activity change, negative = inhibition, actives largely listed as inhibitors; FMDV antiviral cell-based qHTS; 410,000 tested, 1.2% active; calls by dose curve; tested in HEK293T cells; note: read-out not given here; potency is the fitted concentration of half-maximal effect; nearly all actives have a fitted effect of over 45% in size
Marburg entry inh: inhibitors of Marburg virus binding or cell entry; Marburg virus pseudotyped entry inhibition, cell reporter; Potency, µM (series often up to 37.8 µM), inactives show at the top dose activity change, negative = inhibition, usual class: inhibitors; 300,000 tested, 1.8% active; calls by dose curve; tested in HEK293 cells; note: potency is the fitted concentration of half-maximal effect
Lassa entry inh: Lassa virus entry inhibition. Lassa virus pseudotype entry inhibition, cell reporter. Potency, µM (titrated, usually from 37.9 µM), without a hit: top-dose activity change, negative = inhibition, hits mostly inhibitors. 300,000 tested, 1.2% active. AID 540256; calls by dose curve; tested in HEK293 cells; note: potency is the fitted concentration of half-maximal effect; nearly all actives have a fitted effect of over 50% in size
HCMV inh: human cytomegalovirus inhibition; HFF cells, HCMV-luciferase reporter, 72 h; active compounds read low; activity change, negative = inhibition, % at 57.5 µM; 410,000 tested, 4.5% active; in the data active = activity change below about -60%; inconclusive = no clear call, values can overlap the other calls; inactive = above about -39%
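Screen run at 2 compound doses on HFFs infected with reporter HCMV, MOI 1 PFU/cell. Luciferase activity from cell lysates at 72 h post infection gave inhibition relative to buffer-only and Salinomycin wells.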
* = called active by the depositor; ? = inconclusive; . = not tested or not shown; [ ] = dose if it differs, or a comment. Shown are actives, neighbours in structure and some others; about 6.2% of the full set was active somewhere. % is set by controls: 0 for no effect and ±100 for the full control effect.

SMILES	FMDV inh	Marburg entry inh	Lassa entry inh	HCMV inh
CC(C)c1ccc(/C=C(\C#N)c2nc(-c3ccc(O)cc3)cs2)cc1	-23%	.	5%[46.1 µM]	-87*
O=[N+]([O-])c1cccc2nc3ccccc3c(NCCCn3ccnc3[N+](=O)[O-])c12	14µM*	?	?	-97*
O=C(CC1CCCCC1)N1CCCC(c2nc(-c3ccc(S(=O)(=O)N4CCCC4)cc3)no2)C1 (centres undefined)	.	-26%	-24%	-71*
CN(C)CC(O)COc1ccc(-c2ccc(C#N)cc2)cc1 (centres undefined)	.	3%	.	13
CC(C(=O)Nc1ccc(S(=O)(=O)N2CCCC2)cc1)N1CCN(c2ccccc2O)CC1 (centres undefined)	?	.	.	0
CC(C)NC(=O)C1CCC(Cn2c(=O)c3sccc3n(CC(=O)Nc3ccccc3)c2=O)CC1 (centres undefined)	-6%	.	19%[46.1 µM]	-5
COc1ccc(-c2nc3cc(F)ccc3cc2CN(C(=O)c2cccc(OC)c2)C2CC2)cc1	-11%	.	.	.
Cc1cccc2cc(-c3ccccc3)c(-c3ccccc3)c[n+]12	?	?	11µM*	-97*
CCOC(=O)c1cc(-c2ccccc2)sc1NC(=O)CN1C(=O)NC(CC)(c2ccccc2)C1=O (centres undefined)	-2%	-19%	-3%	-28
O=C(/C=C/c1ccccc1)c1ccc(NC2=NCCCS2)cc1	-47%	?	-2%	10
O=C(O)c1ccccc1-c1cn2cc(Cl)ccc2n1	0%	-1%[46.1 µM]	?	5
CC(C)=CCc1c2c(c3occ(-c4ccc(O)c(O)c4)c(=O)c3c1O)C=CC(C)(C)O2	?	?	16µM*	-29
CN(C)c1ccc(C(=O)NCc2ccc3c(c2)OCO3)cc1	68%	?	-11%	52
Cc1ccc(C(=O)NN2C(=O)/C(=C/c3cn(C)c4ccccc34)SC2=S)cc1	6%	3%	?	-69*
Cc1cc(NC(=O)CSc2nnc(-c3ccccc3)o2)no1	-3%	7%[46.1 µM]	0%[46.1 µM]	15
O=C(CCNC(=O)c1ccc([N+](=O)[O-])cc1)NC1CCCc2ccccc21 (centres undefined)	-1%	2µM*	?	-2
CCC(=O)NC(Nc1sc2c(c1C(=O)OC)CCN(C)C2)(C(F)(F)F)C(F)(F)F	14%	-18%	1%	-101*
Cc1cc(C(=O)OCC(=O)N2CCN(C(=O)c3ccco3)CC2)c(C)n1-c1ccc(F)cc1	0%	-8%	?	-24
O=C(c1cc(-c2ccccc2Cl)nc2ccc(Br)cc12)N1CCN(c2ccccn2)CC1	?	?	?	-90*
COc1ccccc1-c1cc(C(=O)N/N=C/c2ccc(C)s2)c2ccccc2n1	-14%	8.9µM*	7.1µM*	-23
COc1ccc(Nc2cc3c(cn2)cc(-c2cnn(C)c2)n3Cc2ccccc2)cc1OC	.	.	.	-8
Cc1ccc2c(c1)c1c(n2CC(O)CN2CCCCCC2)CCCC1 (centres undefined)	-28%	6.3µM*	?	-77*
Cc1nn2c(NCCN(C)C)c3c(nc2c1-c1ccccc1)CCCC3	-1%	10µM*	-16%[46.1 µM]	?
O=C(Nc1ccc(F)cc1)c1ccc(CN2CC(=O)N3CCCCC3C2=O)cc1 (centres undefined)	-11%	.	-7%[46.1 µM]	?
O=C(CSc1ncc(S(=O)(=O)c2ccc(Br)cc2)c(=O)[nH]1)NCc1ccc(Cl)cc1	-6%	1%[46.1 µM]	7%[46.1 µM]	-8
SMILES	FMDV inh	Marburg entry inh	Lassa entry inh	HCMV inh
O=c1oc2ccccc2c(O)c1[C@H]1c2ccc(O)cc2Oc2c1c(=O)oc1ccccc21	?	.	.	-93*
O=C(Nc1c(C(=O)Nc2cccc(C(F)(F)F)c2)oc2ccccc12)c1cc(=O)c2ccccc2o1	8%	-4%[46.1 µM]	-2%[46.1 µM]	2
Cc1ccc(C(=O)O[C@H](C(=O)O)[C@H](OC(=O)c2ccc(C)cc2)C(=O)O)cc1	-12%	-2%[46.1 µM]	4%[46.1 µM]	-37
O=C(O)c1ccccc1C(=O)Nc1ccc(Oc2cccc(C(F)(F)F)c2)nc1	3.2µM*	19%[46.1 µM]	-29%[46.1 µM]	35
CNC(=O)c1ccc(NC(=O)c2cc(S(=O)(=O)N(C)C)ccc2N2CCCC2)cc1	-22%	.	.	-100*
CN1CCN(C(=O)c2cc(Cl)cc(Cl)c2NC(=O)c2ccco2)CC1	-11%	-1%	-6%	-33
O=C(c1ccco1)N1CCN(C(=S)Nc2cccc([N+](=O)[O-])c2)CC1	?	?	?	-69*
Cc1ccc(CC(=O)Nc2nccs2)cc1	15%	.	.	-67*
COc1cc(N/N=C/c2ccccc2O)ncn1	14%	?	?	-103*
O=C(CCCC(=O)N(c1ccc2c(c1)OCCO2)C(C(=O)NC1CCCCC1)c1ccc(Cl)cc1)Nc1ccccn1 (centres undefined)	.	?	?	-69*
O=C(Nc1cccc([N+](=O)[O-])c1)Nc1ccc2c(c1)CCC2	-27%	?	?	-103*
O=[N+]([O-])c1ccc(N2CCOCC2)c2cccnc12	-15%	.	.	5
CCOCCCn1c(C)nc2c(c1=O)c1nc3ccccc3nc1n2CCC1=CCCCC1	?	10µM*	?	?
O=C(Nc1cccnc1)c1ccccc1-c1ccccc1	8%	.	.	-60*
O=C(NCCc1ccccc1)C1C(=O)Nc2ccccc2C(=O)N1C1CCCCC1 (centres undefined)	-4%	.	.	13
CC(=O)N1CCN(c2ccc(NCc3ccc(C)cc3)cc2)CC1	-15%	15%	-6%	-4
Cc1[nH][nH]c(=O)c1C(c1ccc(-c2ccc(Cl)c(Cl)c2)o1)c1c(C)[nH][nH]c1=O	-19%	-1%	.	?
CC(C)(C)OC(=O)NCc1ccc(CNC(=O)c2nc[nH]c2C(=O)NCc2ccccc2)cc1	?	.	.	0
Cc1ccccc1NC(=O)c1cc(C(=O)c2cc(Cl)ccc2O)cn(-c2ccccc2C)c1=O	?	?	?	-65*
COc1ccc(CN(C)c2ccc(S(=O)(=O)N3CCN(C)CC3)cc2[N+](=O)[O-])cc1OC	?	?	?	-86*
CCc1nnc2n1N(C(C)=O)C(c1ccc(C(C)(C)C)cc1)=C(C(C)=O)S2	?	.	11µM*	-98*
CCCOc1ccc(F)cc1-c1cc(C(=O)Nc2cc(OC)c(OC)c(OC)c2)[nH]n1	?	.	.	-16
Cc1ccc2nc(N(CCCN(C)C)C(=O)c3ccco3)sc2c1	25%	.	11%[46.1 µM]	-28
COc1ccc(C(C)(C)C)cc1NC(=O)OC[C@@H]1CSCCS(=O)(=O)N1	.	.	4%[46.1 µM]	-5

From PubChem
